MsrA act: activates bovine MsrA enzyme | actives 0.3% (n = 360,000) | purified bovine MsrA, absorbance read-out | activation, % at 10.6 µM; in the data active = activation above about 7.5%
NPR2 activator: GC-B (human) receptor activation | HEK293-GC-B cells, CNP EC30, cGMP TR-FRET; 0% at EC30 CNP, 100% saturating CNP | actives 0.11% (n = 370,000) | AID 1920062 | P20594 | activation, % at 10 µM;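 active = activation at 10 µM reaching about 35% in either raw or pattern-adjusted values, limit read from the data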
GC-A act: GC-A (human) enzyme activation | P16066 | HEK293 GC-A cells, cGMP TR-FRET, EC30 ANP; 0% at EC30 ANP, 100% saturating ANP | activation, % at 10 µM | actives 0.14% (n = 370,000) | AID 1671463; in the data active = activation above about 40%
MsrA inhibitor: bovine MsrA inhibition. purified bovine MsrA, absorbance read-out. inhibition, % at 15.5 µM. actives 0.75% (n = 360,000). AID 651718; in the data active = inhibition above about 4.5%
MsrA act confirm: bovine methionine sulfoxide reductase A activation confirmed. purified bovine MsrA, absorbance read-out. actives 12% (n = 1,000). shares compounds with MsrA act. AID 602270. activation, % at 10.6 µM; in the data active = activation above about 4%;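 note: enzyme coupled to thioredoxin and thioredoxin reductase with NADPH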
Each line names hits and unclear results; the compound was inactive in the other large screens (follow-up assays come after a bar, where shown). Sampled rows, rich in hits. Any-hit rate of the full collection: about 1.2%.

O=C(NCCc1ccc(F)cc1)c1cc2ccccn2n1	none (no result: MsrA act, MsrA inhibitor)
CC(=O)N1CCCN(S(=O)(=O)c2ccc3c(c2)c(=O)n(C)c(=O)n3C)CC1	none (no result: MsrA act, MsrA inhibitor)
Cc1cccc(C)c1NC(=O)c1nc(S(=O)(=O)Cc2ccccc2)ncc1Cl	none
COc1ccc(C(CNC(=O)c2cccc(N(C)C)c2)N2CCCC2)cc1 (configuration not stated)	MsrA act 9.0 | MsrA act confirm inactive
O=C(Nc1ccc(F)cc1)N1CCN(c2nc3ccccc3s2)CC1	MsrA act 8.0 | MsrA act confirm inactive
CCn1c(COc2ccc(C)cc2)nnc1SCC(=O)Nc1ccccc1-c1ccccc1	none (no result: MsrA act, MsrA inhibitor)
NC(=O)c1ncn([C@@H]2O[C@H](C(=O)N[C@H](Cc3ccccc3)C(=O)N3CCN(CC(=O)Nc4ccccn4)CC3)[C@@H](O)[C@H]2O)n1	none (no result: MsrA act)
C=C1CCC[C@]2(C)C[C@H]3OC(=O)C(CNCCN(CC)CC)[C@H]3CC12 (some centres not stated)	MsrA act 8.4 | MsrA act confirm inactive
COc1ccc(/C=N/Nc2ncnc(Cl)c2N)cc1OC	none
Cc1ccc(NC(=O)Cc2cccc(OC(F)F)c2)c(S(=O)(=O)N2CCOCC2)c1	none (no result: MsrA act, MsrA inhibitor)
Cc1nnc(NC(=O)c2nc(S(=O)(=O)Cc3ccccc3)ncc2Cl)s1	MsrA act 11 | MsrA act confirm inactive
CCOC(=O)[C@]12CCCCC/C=C\1N(Cc1ccc(OC)cc1)C(=O)[C@H]2CC(=O)NCC1CCCCC1	none (no result: MsrA act, MsrA inhibitor)
C[C@H]1[C@@H](NC(=O)C#Cc2ccccc2)CC[C@@]23CCCN2C(=O)CCC[C@@H]13	none (no result: MsrA act, MsrA inhibitor)
CCOC(=O)Nc1ccc2c(c1)[C@]1(CC(=O)N(CC(C)C)C1c1ccccc1)C(=O)N2C (some centres not stated)	none (no result: MsrA act, MsrA inhibitor)
Cc1ccc(S(=O)(=O)N2CCC(C(=O)NCCCOC(C)C)CC2)cc1	MsrA act 7.7 | MsrA act confirm inactive
O=C(CC(c1ccccc1)c1cc(Cl)ccc1O)N1CCOCC1 (configuration not stated)	MsrA act 9.8 | MsrA act confirm inactive
C[C@H]1[C@@H](N(C)Cc2cccs2)CC[C@@]23CCCN2C(=O)CCC[C@@H]13	none (no result: MsrA act, MsrA inhibitor)
Cc1ccccc1C(=O)c1cccn1CC(=O)NC(C)c1ccccc1 (configuration not stated)	none
C=CCN(c1cccc(C(F)(F)F)c1)S(=O)(=O)c1cccc(C(=O)OCC(=O)Nc2ccccc2)c1	MsrA act 8.3 | MsrA act confirm inactive
COC(=O)c1cc(S(=O)(=O)N2CCN(c3cccc(C(F)(F)F)c3)CC2)cn1C	none (no result: MsrA act, MsrA inhibitor)
COc1cc2c(cc1OC)C(=O)C(Br)CC2 (configuration not stated)	MsrA act 14 (no result: NPR2 activator, GC-A act, MsrA inhibitor) | MsrA act confirm inactive
COc1ccc(NC(=O)NCCCN2CCN(c3ccc(F)cc3)CC2)cc1OC	none (no result: MsrA act, MsrA inhibitor)
O=C(c1ccc(Cl)cc1Cl)N1CCC(c2nc3c(nnn3Cc3ccco3)c(=O)[nH]2)CC1	MsrA act 23 | MsrA act confirm inactive
O=C(O)C1=NOC(CNC(=O)c2ccccc2Cl)C1 (configuration not stated)	MsrA act 11 | MsrA act confirm inactive
COc1ccc(/C(C)=N/NC(=O)CNC(=O)c2ccco2)c(OC)c1	MsrA act 8.6 | MsrA act confirm inactive
COC(=O)c1cccc(S(=O)(=O)N2CCC(c3nc4ccccc4o3)CC2)c1	none
CCC[C@H](/C=C/C(=O)OC(C)(C)C)Sc1ccc(N)cc1	none (no result: MsrA act, MsrA inhibitor)
CCC(NC(=O)Cn1c(-c2ccccc2)cc(C(C)=O)c1C)c1ccccc1 (configuration not stated)	none (no result: MsrA act, MsrA inhibitor)
O=C(NCCc1ccccc1Cl)[C@@H]1CCCN1C(=O)[C@@H](NC(=O)N1CCOCC1)c1ccccc1	none (no result: MsrA act)
O=C(NCCNC(=O)c1ccc(-c2ccc(Cl)c(Cl)c2)o1)c1cnccn1	MsrA act 10 | MsrA act confirm inactive
CC1(C)Cc2c(sc3nc(-c4ccccc4)n(N)c(=O)c23)CO1	none
CCOc1cc(C)c(Cl)cc1S(=O)(=O)NCc1ccc2c(c1)OCO2	MsrA act 7.8 | MsrA act confirm inactive
Cc1ccc(OCCNC(=O)[C@@H](Cc2ccccc2)NC(=O)[C@H]2O[C@@H](n3ccc(=O)[nH]c3=O)[C@H](O)[C@@H]2O)cc1C	none (no result: MsrA act)
O=C(NC1CCC1)c1ccc(C#Cc2cccc(F)c2)nc1	none (no result: MsrA act, MsrA inhibitor)
CC1CC(C)CN(C(=O)C2CCN(c3cncnc3)CC2)C1 (configuration not stated)	none (no result: MsrA act, MsrA inhibitor)
COc1cc2c(cc1OC)C(=O)C(c1ccc3c(c1)OCO3)CC2 (configuration not stated)	none
CC(C)(C)Nc1nc(SCC(=O)Nc2ccccc2)nc(N2CCOCC2)n1	none
O=C1c2ccccc2C(=O)c2c(/C=C/N3CCCCC3)ccnc21	MsrA act 9.7 | MsrA act confirm 4.3
COc1ccc(OC)c(S(=O)(=O)N2CCCCC2C(=O)N2CCCN(C)CC2)c1 (configuration not stated)	none (no result: MsrA act, MsrA inhibitor)

Assay outcomes: PubChem, several laboratories
